Compounds without any hit were thinned out: in the full panel of roughly 79,000, 15% have a hit. Active and inactive are the calls of the source. Cut-off read from the data, not from the text of the source: active = growth inhibition above about 70%; inactive = the rest.
What was measured:
[1] = NCI Yeast Anticancer Drug Screen. Data for the rad52 strain (AID 147);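 note: 0% = growth of vehicle-treated control cultures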; conditions: S. cerevisiae rad52 mutant growth inhibition, hits give high values
Summary of the method: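 Measured: yeast growth inhibition. System: strain with a defined DNA damage repair alteration. Reference: vehicle-treated control cultures.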

[2] = NCI Yeast Anticancer Drug Screen. Data for the wt1 strain (AID 149);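 note: 0% = growth of vehicle-treated wt1 cultures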; conditions: S. cerevisiae wt1 strain (SPY 50644) growth inhibition, hits give high values
Summary of the method: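 Readout: yeast growth inhibition, normalised to vehicle controls, in the wt1 strain exposed to test compounds.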

[3] = NCI Yeast Anticancer Drug Screen. Data for the rad50EPP+ strain (AID 151);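 note: 0% = growth of vehicle-treated control cultures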; conditions: S. cerevisiae rad50 mutant strain, hits give high values
Summary of the method: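 One strain with a rad50 alteration (rad50EPP+) was compound-treated, its growth then compared to that of vehicle controls.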

[4] = NCI Yeast Anticancer Drug Screen. Data for the rad50 strain (AID 155);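 note: 0% = growth of vehicle-only cultures of the same strain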; conditions: S. cerevisiae rad50 strain growth inhibition, hits give high values
Summary of the method: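 Compounds were tested on a yeast strain with an engineered DNA damage repair alteration; the reported value is growth inhibition normalised to vehicle treatment.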

[5] = NCI Yeast Anticancer Drug Screen. Data for the mec2-1 strain (AID 157); conditions: S. cerevisiae mec2-1 strain, hits give high values
Summary of the method: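 Test agents were screened against the mec2-1 yeast strain, with defined DNA repair or cell cycle alteration. Growth was scored as inhibition against vehicle-only controls.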

[6] = NCI Yeast Anticancer Drug Screen. Data for the rad14 strain (AID 159);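 note: 0% = growth of vehicle-treated control cultures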; conditions: S. cerevisiae rad14 strain growth inhibition, hits give high values
Summary of the method: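 Compound-treated yeast with a defined DNA-repair lesion; growth inhibition normalised to vehicle-treated cultures.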

[7] = NCI Yeast Anticancer Drug Screen. Data for the sgs1 mgt1 strain (AID 161);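 note: 0% = growth of cultures given vehicle only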; conditions: S. cerevisiae sgs1 mgt1 strain, hits give high values
Summary of the method: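 Inhibition of yeast growth, normalised to vehicle-treated controls, is reported for a strain bearing genetic alterations in DNA damage repair.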

[8] = NCI Yeast Anticancer Drug Screen. Data for the CLN2oe strain (AID 163);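 note: 0% = growth of vehicle-only control cultures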; conditions: S. cerevisiae CLN2oe strain, hits give high values
Summary of the method: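 Here, growth inhibition in a cell-cycle-altered yeast strain after compound exposure was quantified against vehicle control growth.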

[9] = NCI Yeast Anticancer Drug Screen. Data for the cln2 rad14 strain (AID 165);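 note: 0% = growth equal to vehicle treated cultures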; conditions: S. cerevisiae cln2 rad14 strain, hits give high values
Summary of the method: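 Growth of compound-exposed yeast (cln2 rad14 genotype) measured and expressed as inhibition relative to vehicle.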

[10] = NCI Yeast Anticancer Drug Screen. Data for the bub3 strain (AID 167); conditions: S. cerevisiae bub3 mutant strain, hits give high values
Summary of the method: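 Growth of a checkpoint-deficient yeast mutant is measured after compound exposure. Values represent inhibition relative to vehicle.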

[11] = NCI Yeast Anticancer Drug Screen. Data for the wt2 strain (AID 169);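 note: 0% = growth of vehicle-treated yeast cultures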; conditions: S. cerevisiae wt2 strain growth inhibition, hits give high values
Summary of the method: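 Genetically defined yeast strains from a DNA-repair/cell-cycle panel were used. Compound-exposed yeast growth was measured, and the inhibition was calculated relative to vehicle treatment.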

[12] = NCI Yeast Anticancer Drug Screen. Data for the mlh1 strain (AID 171);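 note: 0% = growth of vehicle-treated control cultures of the same strain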; conditions: S. cerevisiae mlh1 strain growth inhibition, hits give high values
Summary of the method: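 Here the genetically defined yeast mutant is grown with each compound, and the extent to which its growth falls below that of vehicle-exposed cells is reported.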

[13] = NCI Yeast Anticancer Drug Screen. Data for the sgs1 strain (AID 173);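 note: 0% = growth of vehicle-only control cultures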; conditions: S. cerevisiae sgs1 mutant, hits give high values
Summary of the method: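 Relative growth inhibition, referenced to vehicle, was determined in a yeast strain with a defined alteration affecting DNA damage repair or cell cycle control after compound exposure.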

[14] = NCI Yeast Anticancer Drug Screen. Data for the mlh1 rad18 strain (AID 175); conditions: S. cerevisiae mlh1 rad18 strain growth inhibition, hits give high values
Summary of the method: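 In this whole-cell yeast screen, a strain with altered DNA damage repair is challenged with compound, and its growth is measured against matched vehicle-treated controls.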

[15] = NCI Yeast Anticancer Drug Screen. Data for the rad18 strain (AID 177); conditions: S. cerevisiae rad18 mutant growth inhibition, hits give high values
Summary of the method: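 Screen uses a yeast strain with a defined lesion in DNA damage repair; compound effect is read as loss of growth compared to untreated vehicle cultures.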

[16] = at 5.0 µM (retest, dose inferred, filed as 0.5)
[17] = at 50.0 µM (retest, dose inferred, filed as 5.0)

Measured: growth inhibition

On1cnc(=S)c2[nH]cnc21
inactive: [1]; at 1.2 µM -28% | [1]; at 3.7 µM -27% | [1]; at 11.0 µM -29% | [1]; at 33.0 µM -26% | [1]; at 100.0 µM -35% | [2]; at 1.2 µM -31% | [2]; at 3.7 µM -33% | [2]; at 11.0 µM -30% | [2]; at 33.0 µM -39% | [2]; at 100.0 µM -42% | [3]; at 1.2 µM -23% | [3]; at 3.7 µM -39% | [3]; at 11.0 µM -11% | [3]; at 33.0 µM -37% | [3]; at 100.0 µM -41% | [4]; at 1.2 µM -63% | [4]; at 3.7 µM -33% | [4]; [16] 24% | [4]; at 11.0 µM -65% | [4]; at 33.0 µM -62% | [4]; at 50.0 µM -7.05% | [4]; at 100.0 µM -55% | [5]; at 1.2 µM 31% | [5]; at 3.7 µM 9% | [5]; [16] 15% | [5]; at 11.0 µM 11% | [5]; at 33.0 µM -2% | [5]; at 50.0 µM 1.85% | [5]; at 100.0 µM -1% | [6]; at 1.2 µM -32% | [6]; at 3.7 µM -26% | [6]; at 11.0 µM -34% | [6]; at 33.0 µM -28% | [6]; at 100.0 µM -14% | [7]; [16] 36% | [7]; at 50.0 µM 9.3% | [8]; at 1.2 µM 23% | [8]; at 3.7 µM 9% | [8]; at 11.0 µM -10% | [8]; at 33.0 µM 19% | [8]; at 100.0 µM 11% | [9]; [16] 13% | [9]; at 50.0 µM 1.85% | [10]; at 1.2 µM -29% | [10]; at 3.7 µM -6% | [10]; [16] 17% | [10]; at 11.0 µM -17% | [10]; at 33.0 µM -3% | [10]; at 50.0 µM -6.65% | [10]; at 100.0 µM -8% | [11]; at 1.2 µM 2% | [11]; at 3.7 µM -6% | [11]; at 11.0 µM -11% | [11]; at 33.0 µM -4% | [11]; at 100.0 µM -19% | [12]; at 1.2 µM -6% | [12]; at 3.7 µM -14% | [12]; at 11.0 µM -28% | [12]; at 33.0 µM -29% | [12]; at 100.0 µM -37% | [13]; at 1.2 µM -22% | [13]; at 3.7 µM -26% | [13]; at 11.0 µM -16% | [13]; at 33.0 µM -44% | [13]; at 100.0 µM -32% | [14]; [16] 60% | [14]; at 50.0 µM 7.7% | [15]; at 1.2 µM -40% | [15]; at 3.7 µM -33% | [15]; at 11.0 µM -55% | [15]; at 33.0 µM -61% | [15]; at 100.0 µM -67%
active: [4]; [17] 74% | [5]; [17] 99% | [7]; [17] 100% | [9]; [17] 97% | [10]; [17] 99% | [14]; [17] 98%

CC(=O)N1C(=O)/C(=C\C(=O)c2ccc(Cl)cc2)c2ccccc21
inactive: [1]; at 1.2 µM 8% | [1]; at 3.7 µM 34% | [1]; at 11.0 µM 59% | [2]; at 1.2 µM 5% | [2]; at 3.7 µM 7% | [2]; at 11.0 µM 31% | [3]; at 1.2 µM -2% | [3]; at 3.7 µM 12% | [3]; at 11.0 µM 22% | [3]; at 33.0 µM 47% | [4]; at 1.2 µM 11% | [4]; at 3.7 µM 0% | [4]; [16] 44% | [4]; at 11.0 µM 51% | [5]; at 1.2 µM -3% | [5]; at 3.7 µM -8% | [5]; [16] 45% | [5]; at 11.0 µM 17%
active: [1]; at 33.0 µM 93% | [1]; at 100.0 µM 94% | [2]; at 33.0 µM 79% | [2]; at 100.0 µM 94% | [3]; at 100.0 µM 72% | [4]; at 33.0 µM 90% | [4]; [17] 96% | [4]; at 50.0 µM 76% | [4]; at 100.0 µM 92% | [5]; at 33.0 µM 81% | [5]; [17] 98% | [5]; at 50.0 µM 87.4%
